Measurements: PubChem BioAssay (EPA / NIEHS)
Active and inactive are the calls of the source. Rule for the calls: active = hit-call score of the fitted dose curve at least 0.9, where 1 is the maximum; inactive = score below 0.9.

These compounds were tested on Bcl-2 (BAX) gene, BAX (gene 581) (assay: LTEA_HepaRG_BAX: Life Technologies and Expression Analysis (LTEA) Assay for Bcl-2 (BAX) gene using HepaRG (AID 2283470)). Conditions: mRNA level, 48 h; actives raise or lower the signal.
Summary of the method: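 Human HepaRG cells treated in duplicate for 48 h across eight concentrations (max 100 uM, 0.5% DMSO); BAX expression measured by qRT-PCR.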

| Structure (SMILES) | AC50 | outcome |
| --- | --- | --- |
| CCCCC(O)(Cn1cncn1)c1ccc(Cl)cc1Cl (stereo unspecified) | 74.6 µM (active) |  |
| CC(C)N1C(=O)c2ccccc2NS1(=O)=O |  | inactive |
| O=C(Nc1ccccc1-c1ccc(Cl)cc1)c1cccnc1Cl |  | inactive |
| N#CN=C1SCCN1Cc1ccc(Cl)nc1 |  | inactive |
| CCNC(=O)NC(=O)C(C#N)=NOC |  | inactive |
| Cc1c(COC(=O)[C@@H]2[C@H](/C=C(\Cl)C(F)(F)F)C2(C)C)cccc1-c1ccccc1 |  | inactive |
| C=C(C)CN(CC)c1c([N+](=O)[O-])cc(C(F)(F)F)cc1[N+](=O)[O-] |  | inactive |
| CC(C)C1(C)N=C(c2ncccc2C(=O)O)NC1=O (stereo unspecified) |  | inactive |
| CCCC(=NOCC)C1=C(O)CC(CC(C)SCC)CC1=O (stereo unspecified) |  | inactive |
| O=C1C2CC=CCC2C(=O)N1SC(Cl)(Cl)Cl (stereo unspecified) |  | inactive |
| COCc1cnc(C2=NC(C)(C(C)C)C(=O)N2)c(C(=O)O)c1 (stereo unspecified) |  | inactive |
| Cc1nc(N(C)C)nc(OC(=O)N(C)C)c1C |  | inactive |
| CC(C)N1C(=O)N(c2ccccc2)CSC1=NC(C)(C)C | 77.4 µM (active) |  |
| Clc1cccc(C(Cl)(Cl)Cl)n1 |  | inactive |
| CC1(C)CON(Cc2ccccc2Cl)C1=O |  | inactive |
| CN/C(=N\[N+](=O)[O-])NCc1cnc(Cl)s1 |  | inactive |
| Cc1ccc(N=CN(C)C=Nc2ccc(C)cc2C)c(C)c1 |  | inactive |
| CCN(CC)c1nc(C)cc(OP(=S)(OC)OC)n1 |  | inactive |
| COCC(C)N(C(=O)CCl)c1c(C)csc1C (stereo unspecified) |  | inactive |
| CCOc1nc(C(Cl)(Cl)Cl)ns1 | 1.39 µM (active) |  |
| CCC(C)n1c(=O)[nH]c(C)c(Br)c1=O (stereo unspecified) |  | inactive |
